The list is not random: actives were taken first. Their share in the collection is about 8.8%.
HT1080 IDH1KD tx = qHTS for induction of synthetic lethality in tumor cells producing 2HG: qHTS for the HT-1080-IDH1KD cell line. Potency, µM (highest dose often 46.1 µM), for the others: top-dose activity, negative = toxicity, usual class: cytotoxic. HT-1080 IDH1 knockdown viability, ATP luminescence, 48 h. actives 2% (n = 360,000);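 also: potency is read from the fitted curve at half-maximal effect; 0% = DMSO wells and -100% = cell-free medium wells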
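Cytotoxicity counter-line: IDH1KD HT-1080, 48 h, CellTiter-Glo. Curves classed by r2, magnitude and activity.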
KB-3-1 cytotox = qHTS assay for MDR1-selective chemotherapeutics: Primary screen using the parental adenocarcinoma cell KB-3-1 | Potency, µM (series often up to 46.1 µM), hits mostly cytotoxic | KB-3-1 viability, CellTiter-Glo ATP luminescence, 72 h | AID 1347075, 2019 | actives 1.4% (n = 400,000); also: potency is read from the fitted curve at half-maximal effect; nearly all actives have a fitted effect of over 60% in size
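Using CellTiter-Glo luminescence, growth of non-resistant KB-3-1 adenocarcinoma cells is assessed 72 h after pin-tool compound addition at 37 °C. Normalized responses across the concentration series yield fitted curves.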
IL1B secr inh = qHTS for Inhibitors of Inflammasome Signaling: IL-1-beta AlphaLISA Primary Screen; THP-1 LPS/ATP IL-1B secretion, AlphaLISA, 16 h; stronger effect = lower value; activity change, % at 57.5 µM; actives 4.7% (n = 360,000); AID 743279, 2014; in the data active = activity change below about -50%; inconclusive = mostly about -30% to -49%
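THP-1 cells pretreated 1 hr with compounds (up to 57.5 uM final), then stimulated with LPS (250 ng/mL final) plus ATP (1.25 mM final); secreted IL-1B measured by AlphaLISA after 16 hr, decreased signal indicating inhibition.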
HT1080NT lethal = qHTS for induction of synthetic lethality in tumor cells producing 2HG: qHTS for the HT-1080-NT fibrosarcoma cell line; Potency, µM (top dose mostly 46.1 µM), without a hit: at the highest dose activity, negative = less viability, actives largely listed as cytotoxic; actives 1.6% (n = 360,000); HT-1080-NT fibrosarcoma viability, CellTiter-Glo ATP luminescence, 48 h; AID 686970, 2013;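 also: NT is the 2HG producing partner of a matched IDH1 knockdown line; potency is read from the fitted curve at half-maximal effect; 0% = DMSO-treated cells and -100% = media-only wells without cells; nearly all actives have a fitted effect of over 55% in size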
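750 cells/well, RPMI + 5% FBS; 2 h settle, compound pin-transfer, 48 h at 37 degrees C. CellTiter-Glo 10 min RT, luminescence. Normalized to DMSO and media-only wells.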
KB-V1 cytotox = qHTS assay for MDR1-selective chemotherapeutics: Primary screen using the drug-selected MDR subline cells KB-V1 | actives 3.4% (n = 400,000) | Potency, µM (titrated, usually from 46.1 µM), most hits filed as cytotoxic | KB-V1 MDR cells viability, CellTiter-Glo, 72 h; also: potency is read from the fitted curve at half-maximal effect; nearly all actives have a fitted effect of over 60% in size
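Compound-treated KB-V1 multidrug-resistant cells, 72 h, 37 degrees C; viability by CellTiter-Glo. Fitted qHTS curves give the values.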
* marks the source's active call; other numbers are inactive results; ! = not active in a repeat; [ ] = another dose, or the depositor's remark. Unless noted, calls follow the shape of the dose curve; as a rule, active = well fitted curve in the direction sought with a large enough effect; inconclusive = small, poorly fitted or top-dose-only effect, or another doubt; inactive = no such curve, though single readings can be large; an effect the other way counts as inactive or inconclusive. Unless noted, % is scaled to controls: 0 for no effect and ±100 for the full control effect.

For O=C1CCC[C@@H]2Cc3nc4cc5c(cc4cc3[C@@H]3CCN1[C@H]23)OCO5 the results were HT1080 IDH1KD tx -1%, KB-3-1 cytotox inactive, IL1B secr inh -10, HT1080NT lethal 0% and KB-V1 cytotox 18µM*!.
Screening Cc1ccc(N=N/C(=C\O)C(=O)c2ccncc2)cc1 returned HT1080 IDH1KD tx 16µM*, KB-3-1 cytotox inactive, IL1B secr inh -7, HT1080NT lethal 26µM* and KB-V1 cytotox inactive.
Screening Cc1cccc(C(=O)N2CCC(N3CCN(Cc4ccc(F)cc4)C(=O)C3=O)CC2)c1 returned KB-3-1 cytotox inactive and KB-V1 cytotox inactive.
`COc1ccc(N2CCN(CC(=O)N3CCC(C)CC3)CC2)cc1` gave HT1080 IDH1KD tx 3%, KB-3-1 cytotox inactive, IL1B secr inh -3, HT1080NT lethal 0% and KB-V1 cytotox 18µM*.
`Clc1ccc(Cn2ncc3c(NCCN4CCOCC4)ncnc32)cc1` gave HT1080 IDH1KD tx -1%[9.24 µM], KB-3-1 cytotox inactive, IL1B secr inh -5, HT1080NT lethal -8% and KB-V1 cytotox 21µM*.
Screening CCn1c(COc2ccccc2C)nnc1SCC(=O)N1CCN(c2ccccc2)CC1 returned HT1080 IDH1KD tx -22%, KB-3-1 cytotox inconclusive, IL1B secr inh -13, HT1080NT lethal inconclusive and KB-V1 cytotox 8.2µM*.
Screening COc1ccc(NC2CCCN(C(=O)COc3ccc(C(C)=O)cc3)C2)cc1 (stereo unspecified) returned HT1080 IDH1KD tx -1%, KB-3-1 cytotox inactive, IL1B secr inh -17, HT1080NT lethal -2% and KB-V1 cytotox inconclusive.
`COC(=O)c1ccc([C@@H]2C[C@H]3CN(Cc4cccnc4)C(=O)[C@]34CCCN24)cc1` gave HT1080 IDH1KD tx 5%, KB-3-1 cytotox inactive, IL1B secr inh 0, HT1080NT lethal 9% and KB-V1 cytotox inactive.
Screening Cc1ccc(C)c(S(=O)(=O)N2CCN(C(=O)c3ccnn3C)CC2)c1 returned HT1080 IDH1KD tx -2%, KB-3-1 cytotox inactive, IL1B secr inh 11, HT1080NT lethal 1% and KB-V1 cytotox inactive.
For CC1(C(=O)NCc2cccs2)Cc2c(-c3ccccc3)ccnc2O1 (stereo unspecified) the results were HT1080 IDH1KD tx inconclusive, KB-3-1 cytotox 5.8µM*, IL1B secr inh 35, HT1080NT lethal inconclusive and KB-V1 cytotox inconclusive.
NC(=S)NNc1ccnc2cc(Cl)ccc12 was read as HT1080 IDH1KD tx 22%, KB-3-1 cytotox inactive, IL1B secr inh -3, HT1080NT lethal 5% and KB-V1 cytotox inconclusive.
O=C(Nc1ccc(F)cc1F)N1CCCN(c2ccc(C(F)(F)F)cn2)CC1 was read as HT1080 IDH1KD tx 13µM*, KB-3-1 cytotox inconclusive, IL1B secr inh inconclusive, HT1080NT lethal inconclusive and KB-V1 cytotox inconclusive.
`COc1ccc(OCc2cc(/C=N\NC(=O)c3ccccc3)ccc2OC)cc1` gave HT1080 IDH1KD tx 9.2µM*, KB-3-1 cytotox 6.5µM*, IL1B secr inh 42, HT1080NT lethal 6.5µM* and KB-V1 cytotox inconclusive.
Screening CN(C(=O)CSc1nnc(Cc2cccs2)n1C1CC1)C1CCS(=O)(=O)C1 (stereo unspecified) returned HT1080 IDH1KD tx 2%, KB-3-1 cytotox inactive, IL1B secr inh -3, HT1080NT lethal 7% and KB-V1 cytotox inactive.
`O=C(CSc1nnc(NC(=O)C2CC2)s1)NCc1ccccc1Cl` gave HT1080 IDH1KD tx 7%, KB-3-1 cytotox inactive, IL1B secr inh 30, HT1080NT lethal 0% and KB-V1 cytotox inactive.
Screening O=C(O)COc1ccc(/C=N/NC(=O)COc2nsnc2N2CCOCC2)cc1 returned HT1080 IDH1KD tx 27%, KB-3-1 cytotox inactive, IL1B secr inh -10, HT1080NT lethal 28% and KB-V1 cytotox inactive.
For O=C(N/N=C/C=C/c1ccccc1[N+](=O)[O-])c1cccs1 the results were HT1080 IDH1KD tx 19%, KB-3-1 cytotox inactive, IL1B secr inh 4, HT1080NT lethal 13% and KB-V1 cytotox inconclusive.
COc1cccc(C(NC(C)=O)c2nc(-c3ccc(OC)nc3)cs2)c1 (stereo unspecified) was read as HT1080 IDH1KD tx 0%, KB-3-1 cytotox inactive, IL1B secr inh -74*, HT1080NT lethal -22% and KB-V1 cytotox inactive.
Screening Cc1ccccc1C(=O)NC1(C(F)(F)F)N=C(c2ccccc2)N(C2CCCCC2)C1=O (stereo unspecified) returned KB-3-1 cytotox inactive and KB-V1 cytotox inactive.
`CC(=O)c1ccc(NS(=O)(=O)c2c(C)cc(C)cc2C)cc1` gave HT1080 IDH1KD tx 3%, KB-3-1 cytotox inactive, IL1B secr inh 4, HT1080NT lethal -19% and KB-V1 cytotox inactive.
`COc1ccc2[nH]c3c(NCCC4=CCCCC4)ncnc3c2c1` gave HT1080 IDH1KD tx 16µM*, KB-3-1 cytotox 3.7µM*, IL1B secr inh -105*, HT1080NT lethal 29µM* and KB-V1 cytotox 9.2µM*.
Screening CCn1c(=O)c2sccc2n2c(CCC(=O)N3CCN(c4ccccc4OC)CC3)nnc12 returned KB-3-1 cytotox inactive and KB-V1 cytotox inactive.
`COC(=O)c1nnn(-c2nonc2N)c1CN1CCc2ccccc21` gave HT1080 IDH1KD tx inconclusive, KB-3-1 cytotox 23µM*, IL1B secr inh 39, HT1080NT lethal inconclusive and KB-V1 cytotox inconclusive.
CN(Cc1cccs1)c1nc(-c2cccnc2)nc2ccccc12 was read as HT1080 IDH1KD tx -3%, KB-3-1 cytotox inconclusive, IL1B secr inh -92*, HT1080NT lethal -5% and KB-V1 cytotox inconclusive.
Screening CCC(C)NC(=O)c1ccc(N2CC3CC(C2)c2cccc(=O)n2C3)c(NC(=O)c2ccc(Br)o2)c1 (stereo unspecified) returned HT1080 IDH1KD tx 11%, KB-3-1 cytotox inactive, IL1B secr inh -12, HT1080NT lethal 5% and KB-V1 cytotox inactive.
`c1ccc(CNc2nc(NCC3CC3)nc3cc(-c4ccccc4)sc23)cc1` gave HT1080 IDH1KD tx inconclusive, KB-3-1 cytotox inconclusive, IL1B secr inh -116*, HT1080NT lethal 23µM* and KB-V1 cytotox inactive.
CCCc1cc(=O)n2nc(N3CCC(C(=O)NCc4ccc(C)o4)CC3)sc2n1 was read as HT1080 IDH1KD tx -1%, KB-3-1 cytotox inactive, IL1B secr inh -5, HT1080NT lethal 1% and KB-V1 cytotox inactive.
Cc1nn(C)c(Oc2cccc(Cl)c2)c1C(=O)Nc1ccc(F)cc1F was read as HT1080 IDH1KD tx -8%, KB-3-1 cytotox inactive, IL1B secr inh -6, HT1080NT lethal 3% and KB-V1 cytotox 18µM*.
Screening CCOC(=O)CCC(NC(=O)c1cncc(O)c1)C(=O)OCC (stereo unspecified) returned HT1080 IDH1KD tx -7%, KB-3-1 cytotox inactive, IL1B secr inh -11, HT1080NT lethal 2% and KB-V1 cytotox inactive.
For CCCN(CCC)c1nc(-c2ccccn2)nc2ccccc12 the results were HT1080 IDH1KD tx 9.2µM*, KB-3-1 cytotox 4.6µM*, IL1B secr inh -96*, HT1080NT lethal inconclusive and KB-V1 cytotox 2.9µM*.
